This is a sample that favours compounds with a hit; in the whole collection about 1.8% have one here.
ARNT-TACC3 inh – disrupts binding between human ARNT and TACC3. actives 0.66% (n = 390,000). AlphaScreen His-ARNT PAS-B/GST-TACC3 binding, luminescence; TACC3 fragment carries E629A point mutation. inhibition, % at 9.99 µM. Q9Y6A5. AID 623870;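 active means mean inhibition of replicates at least 50% and at least half of replicates each reaching 50%; inconclusive means half or more replicates reach 50% but mean below 50%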;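 further: 0% = complete ARNT plus TACC3 wells and 100% = ARNT alone without TACC3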
aDG glyco act – alpha-DG glycosylation activation; Pro5-aDG cells, alpha-DG glycosylation AlphaScreen (IIH6); 0% Pro5, 100% B10-LARGE cell signal; activation, % at 10 µM; actives 0.22% (n = 360,000);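 active means activation of at least 8% versus controls, or a plate z-score of at least 8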;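 further: Pro5 are CHO cells carrying HIG-tagged alpha-DG that lacks glycosylation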
SUMO Mot1 rescue – blocks SUMOylation pathway, rescuing yeast Mot1-301 growth; S. cerevisiae Mot1-301 growth rescue, ATP luminescence, 38.5C; percent above DMSO median, 100 means doubled; growth rescue, % at 18.8 µM; actives 1% (n = 320,000);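 active means every valid replicate shows activation above 250% relative to neutral control wells; inactive means the rest, any valid replicate at or below 250%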;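 further: OY570 slx delta 5 strain wells were the positive control but not used for scaling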
AI-2 QS modul – modulates the Vibrio harveyi AI-2 quorum sensing system. Vibrio harveyi JMH597 AI-2 luminescence/OD600 ratio, 9 h; active compounds read low; strain lacks LuxN and CqsS sensors; 0 = neutral-control median. actives 0.4% (n = 300,000). activity change, % at 7.5 µM; in the data active means activity change below about -75%, passing the limit was not always enough; inconclusive means no clear call, values can overlap the other calls;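 further: luminescence divided by OD600 gain over 9 h not by final OD600 alone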
Bfl-1 A1 inh – inhibitors of the anti-apoptotic protein A1, read as caspase activation. AID 2462. MEF A1-2A-BIM cells, Caspase-Glo 3/7 luminescence, 3 h; percent of clofoctol response, vehicle zero. actives 0.066% (n = 330,000). caspase activation, % (no concentration beside the values);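 active means over half of replicate activation scores above 10%, or exactly half above 10 with the replicate mean above 10; inconclusive means replicate mean below 10 yet half the replicates above 10; inactive means over half of replicates below 10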
AlphaScreen ctr – counter-screen for ARNT/TACC3 inhibitors: AlphaScreen artifacts; shares compounds with ARNT-TACC3 inh; His-ARNT PASB-GST AlphaScreen artifact counter-screen, luminescence; AC50, µM (titrated, usually from 68 µM), for the others: at the highest dose activity change, negative = signal decrease; actives 50% (n = 1,200);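 active means every separate test run was called active for a drop in luminescence, with AC50 within twice the top valid dose, actives reach about 71 µM in these data; inconclusive means the separate test runs disagree in their calls; inactive means all runs inactive, including signal change in the wrong direction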
An asterisk follows results filed as active; ? = inconclusive; . = not tested or not shown; + = active, no number; [ ] = another dose, or the depositor's remark.

SMILES | ARNT-TACC3 inh | aDG glyco act | SUMO Mot1 rescue | AI-2 QS modul | Bfl-1 A1 inh | AlphaScreen ctr
CC(=O)NC(c1ccc2ccccc2c1)c1ccc2cccnc2c1O (stereo not given) | 62* | -1 | -6 | 0 | 1 | 15µM*
COC(=O)c1sccc1NC(=O)c1cccc(OC)c1 | -6 | 0 | -10 | 2 | -1 | .
O=C(Cn1c(CO)nc2ccccc21)Nc1cc(C(F)(F)F)ccc1N1CCOCC1 | 6 | 0 | 403 | 15 | 0 | .
O=C(O)c1c[nH]c2c([N+](=O)[O-])cccc2c1=O | 49* | 0 | . | . | . | -5%
CN(C)c1ccc2c(c1)[C@@H]1C[C@H](CC(=O)O)O[C@@H](CO)[C@@H]1O2 | 1 | . | . | . | . | .
O=C(CC(NCc1ccccn1)C(=O)O)Nc1ccccc1Cl (stereo not given) | 51* | 0 | 280 | 13 | 0 | 13µM*
CCN(CC(=O)NCc1cccs1)CC(=O)Nc1cccc(S(N)(=O)=O)c1 | 26* | 0 | . | . | . | 3%
COc1cccc(CN(C(=O)c2ccc([N+](=O)[O-])cc2)C2CCS(=O)(=O)C2)c1 (stereo not given) | -9 | 0 | 12 | 13 | 0 | .
Cc1ccc(NC(=O)CN(C)C(=O)COc2cccc3cccnc23)cc1 | 58* | 0 | -25 | 21 | 1 | -17%
Oc1ccc(C2=Nn3c(nnc3-c3ccco3)SC2)cc1O | 70* | 0 | -11 | 18 | 0 | -35%
O=C(COc1ccc2ccccc2c1)NNC(=O)c1cnccn1 | 4 | 0 | -7 | -6 | 1 | .
COc1ccc(/C=N/Nc2nc(=O)[nH]nc2C)cc1[N+](=O)[O-] | . | 0 | 4 | 6 | -5 | .
Cc1cc(C)n(S(=O)(=O)c2ccc(Cl)cc2)n1 | + | 0 | 6 | 19 | 1 | 2%
COC(=O)c1c(N)n(-c2ccc(NC(C)=O)cc2)c2nc3ccccc3nc12 | 14* | 0 | -5 | 55 | 1 | -18%
c1ccc(-c2nnc(-c3ccccn3)nc2N2CCC(N3CCOCC3)CC2)cc1 | . | . | . | . | . | 0.92µM*
COc1ccccc1S(=O)(=O)N1CC[C@@H]2[C@H]1c1cc(Br)ccc1N[C@@H]2CO | 0 | . | . | . | . | .
O=C(N[C@H]1CC[C@H](CCn2cc(-c3ccccn3)nn2)O[C@@H]1CO)c1cccnc1 | 83* | . | . | . | . | 33µM*
O=C(Nc1nnc(-c2cccnc2)o1)c1cccc([N+](=O)[O-])c1 | . | . | 7 | 69 | -1 | .
CC(C)(C)C(=O)OCc1cn(-c2ccc(Cl)cc2)nn1 | -3 | 0 | . | -21 | 0 | .
Cc1cccc(OCC(=O)N2CCN(C(=O)COc3ccc(Cl)cc3)CC2)c1 | 11 | 0 | 8 | 34 | 0 | .
O=C(N[C@@H]1CC[C@H](CCn2cc(-c3ccccn3)nn2)O[C@@H]1CO)c1cccnc1 | 89* | . | . | . | . | 34µM*
Nc1nc(CN2CCN(Cc3ccccc3)CC2)nc(Nc2ccc3c(c2)OCCO3)n1 | 60* | 0 | -6 | 11 | 0 | -24%
COc1ccc(Nc2nc(N)nc(CN3CCOCC3)n2)cc1 | 40* | 0 | 1 | 13 | 1 | 0%
O=C(O)CSc1nnc(COc2cccc3ccccc23)o1 | -7 | 0 | -10 | -28 | 1 | .
COc1ccccc1CNC(=O)C1CCC(CNC(=O)[C@@H]2Cc3ccccc3CN2)CC1 (stereo not given in full) | . | 0 | 0 | 25 | 0 | .
COc1cc(/C=C2\S/C(=N/S(=O)(=O)c3ccccc3)NC2=O)c([N+](=O)[O-])cc1OC | 9.7* | 0 | -10 | 22 | -1 | -25%
CC(Oc1cccc(Cl)c1)C(=O)Nc1nc(-c2ccccn2)cs1 (stereo not given) | 53* | 3 | 4 | 36 | 0 | -18%
O=C(NC(=O)c1ccccc1F)Nc1nc(-c2cccs2)cc(C(F)(F)F)n1 | -1 | 0 | 79 | 5 | -1 | .
C[C@@H]1CN([C@H](C)CO)C(=O)c2cc(NC(=O)Nc3ccc(C(F)(F)F)cc3)ccc2O[C@@H](C)CCCCO[C@@H]1CN(C)Cc1ccc2c(c1)OCO2 | 56* | . | . | . | . | 26µM*
CO[C@H]1/C=C/O[C@@]2(C)Oc3c(C)c(O)c4c(O)c(c(C=NN5CCN(C)CC5)c(O)c4c3C2=O)NC(=O)/C(C)=C\C=C\[C@H](C)[C@H](O)[C@@H](C)[C@@H](O)[C@@H](C)[C@H](OC(C)=O)[C@@H]1C | 6 | 0 | -5 | . | 2 | .

Compound activity (PubChem)
